Values joined by “and” are separate entries in the source; they are usually repeats but may differ in a detail not shown here. Identical values can stand only once. Hit rate of the full screen: of about 5,500 compounds, about 2,000 (36%) were called active. Another 18% or so got no clear call; they are omitted. Rule as the data show it: active = normalized growth mostly below about 0.91 (no sharp cut-off); inconclusive = no clear call, values can overlap the other calls; inactive = mostly above about 0.92. Some of the results follow.
Assay: chemical genetic growth profiling, strain panel (AID 1159580);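 also: tested at 20 µM; growth read once vehicle control cultures reached saturation at 30 °C; 1 = growth at the plate median or of vehicle wells; lower values mean less growth of the strain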
Details: S. cerevisiae deletion strains, growth OD

Measured: normalized growth

CN1CC(=O)N=C1N
inactive: locus YAL013W, strain DEP1, active compounds read low 1.01 | locus YAL021C, strain ccr4, active compounds read low 1.01 | locus YAL026C, strain drs2, active compounds read low 1.03 | locus YAL030W, strain snc1, active compounds read low 1.02 | locus YBL061C, strain skt5, active compounds read low 1.03 | locus YBR009C, strain hhf1, active compounds read low 1.05 | locus YBR021W, strain FUR4, active compounds read low 1 | locus YBR023C, strain chs3, active compounds read low 1.03 | locus YBR171W, strain sec66, active compounds read low 1.03 | locus YBR229C, strain ROT2, active compounds read low 1 | locus YBR231C, strain swc5, active compounds read low 1.03 | locus YBR279W, strain paf1, active compounds read low 1.03 | locus YCL011C, strain gbp2, active compounds read low 1.03 | locus YCL016C, strain dcc1, active compounds read low 1.02 | locus YCL029C, strain bik1, active compounds read low 0.986 | locus YCL061C, strain MRC1, active compounds read low 1.01 | locus YCL069W, strain vba3, active compounds read low 1.02 | locus YCR088W, strain abp1, active compounds read low 1.01 | locus YDL005C, strain med2, active compounds read low 1.02 | locus YDL035C, strain GPR1, active compounds read low 1.01 | locus YDL040C, strain nat1, active compounds read low 1.01 | locus YDL074C, strain BRE1, active compounds read low 1.03 | locus YDL101C, strain DUN1, active compounds read low 1.02 | locus YDL134C, strain PPH21, active compounds read low 1 | locus YDL185W, strain tfp1, active compounds read low 0.992 | locus YDL192W, strain arf1, active compounds read low 1 | locus YDR001C, strain nth1, active compounds read low 1.01 | locus YDR069C, strain doa4, active compounds read low 1.04 | locus YDR101C, strain arx1, active compounds read low 0.991 | locus YDR137W, strain rgp1, active compounds read low 1.1 | locus YDR159W, strain sac3, active compounds read low 1.05 | locus YDR162C, strain NBP2, active compounds read low 1.02 | locus YDR195W, strain ref2 0.969 | locus YDR297W, strain sur2, active compounds read low 1.02 | locus YDR318W, strain mcm21, active compounds read low 0.997 | locus YDR334W, strain swr1, active compounds read low 1.02 | locus YDR335W, strain msn5, active compounds read low 1.03 | locus YDR388W, active compounds read low 0.997 | locus YDR392W, strain spt3, active compounds read low 1.02 | locus YDR502C, strain sam2, active compounds read low 0.995 | locus YEL003W, strain gim4, active compounds read low 1.04 | locus YEL037C, strain rad23, active compounds read low 1.01 | locus YEL061C, strain CIN8 (second series), active compounds read low 1.02 | locus YEL061C, strain CIN8, active compounds read low 1.01 | locus YER015W, strain faa2, active compounds read low 1.02 | locus YER016W, strain bim1, active compounds read low 1.02 | locus YER110C, active compounds read low 0.992 | locus YER111C, strain swi4, active compounds read low 1.04 | locus YER155C, strain BEM2 (second series), active compounds read low 1.06 | locus YER155C, strain BEM2, active compounds read low 1.01 | locus YER167W, strain BCK2, active compounds read low 1.01 | locus YFR010W, strain ubp6, active compounds read low 1.03 | locus YGL078C, strain dbp3, active compounds read low 0.995 | locus YGL086W, strain mad1, active compounds read low 0.998 | locus YGL167C, strain pmr1, active compounds read low 1.03 | locus YGL173C, strain kem1, active compounds read low 1.03 | locus YGL227W, strain vid30, active compounds read low 1.02 | locus YGL240W, strain doc1, active compounds read low 1.05 | locus YGL248W, strain PDE1, active compounds read low 1.01 | locus YGL253W, strain hxk2, active compounds read low 1.02 | locus YGR078C, strain PAC10, active compounds read low 1.01 | locus YGR135W, strain pre9, active compounds read low 1 | locus YGR229C, strain SMI1, active compounds read low 1.02 | locus YGR252W, strain gcn5, active compounds read low 0.965 | locus YHR013C, strain ard1, active compounds read low 1.06 | locus YHR027C, strain rpn1, active compounds read low 1.02 | locus YHR030C, strain SLT2, active compounds read low 1.01 and 0.962 | locus YHR079C, strain IRE1 (second series), active compounds read low 0.994 | locus YHR079C, strain IRE1, active compounds read low 0.966 | locus YHR094C, strain hxt1, active compounds read low 0.994 | locus YHR129C, strain ARP1, active compounds read low 1.01 | locus YHR142W, strain chs7, active compounds read low 0.996 | locus YHR200W, strain rpn10, active compounds read low 0.997 | locus YIL066C, strain RNR3, active compounds read low 1.02 | locus YIL073C, strain SPO22, active compounds read low 1.03 | locus YIL125W, strain kgd1, active compounds read low 0.988 | locus YIR030C, strain dcg1, active compounds read low 0.998 | locus YJL092W, strain hpr5, active compounds read low 1.01 | locus YJL095W, strain BCK1 (second series), active compounds read low 1.03 | locus YJL095W, strain BCK1, active compounds read low 1.03 and 0.956 | locus YJL115W, strain asf1, active compounds read low 1.02 | locus YJL129C, strain trk1, active compounds read low 1.04 | locus YJL134W, strain LCB3, active compounds read low 1.01 | locus YJL154C, strain vps35, active compounds read low 1.02 | locus YJL164C, strain tpk1, active compounds read low 1.05 | locus YJL166W, strain qcr8, active compounds read low 1.03 | locus YJL168C, strain set2, active compounds read low 1 | locus YJL187C, strain SWE1 (second series), active compounds read low 1.02 | locus YJL187C, strain SWE1, active compounds read low 1.03

Source: PubChem BioAssay AID1159580 (chemical genetic matrix, 2015)
